Hit rate of the full screen: of about 130,000 compounds, about 1,200 (0.92%) were called active. A call without a number means that no potency is given here. Not shown: some 3% with an inconclusive outcome. The sample holds actives, similar compounds and a random draw of the others, so the mix is not that of the screen. Values without a mark were called inactive. The call rests on the fitted dose curve; in most records, active means well fitted cell-killing curve with a large enough effect; inconclusive means small, poorly fitted or top-dose-only effect; inactive means no such curve, though single readings can be large or run the other way.
Assay: qHTS Screen for Compounds that Selectively Target Cancer Cells with p53 Mutations: Cytotoxicity of p53ts Cells at the Permissive Temperature; further: nearly all actives have a fitted effect of over 55% in size
Conditions: H1299-p53A138V at 32C, ATP luminescence viability, 24 h; series mostly up to 46.1 µM
How it was run: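 H1299-p53 A138V cells (temperature-sensitive p53) exposed 24 h to up to 46 uM compound at 32C, where p53 is wild-type in conformation. Viability read as ATP luminescence and normalised to DMSO and 100 uM tamoxifen. AC50 fitted with the Hill equation.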
Potency means the concentration at half of the fitted maximal effect.

Row | SMILES | Potency | activity change, negative = cytotoxicity
1 | Cc1ccc2nc(CC(=O)c3ccc4ccccc4c3)c(=O)[nH]c2c1 | – | 3.51% [at 9.22 µM]
2 | O=C(Nc1ccc(NC(=O)c2cccs2)cn1)c1ccco1 | 6.31 µM (active) | –
3 | CCOc1ccc(-c2nnc(-c3ccco3)o2)cc1 | 10 µM (active) | –
4 | CCSc1ncc(Cl)c(C(=O)Nc2cc(C)ccc2C)n1 | inactive | –
5 | Cc1c(CNC(C)c2ccccc2)c(C(=O)O)c(C)n1Cc1c(F)cccc1Cl (configuration not stated) | inactive | –
6 | CCOc1ccc(NC(=O)Nc2cc(C)on2)cc1 | inactive | –
7 | Cc1csc(-c2nc3ccccc3n2C)n1 | 15.8 µM (active) | –
8 | CC(C)c1nc(-c2ccccn2)no1 | inactive | –
9 | Cc1nn(CC(=O)N2CCN(c3cccc(C(F)(F)F)c3)CC2)c(=O)c2cc3sccc3n12 | inactive | –
10 | COc1ccccc1NC(=O)C(=O)c1cc(C)n(-c2ccccc2F)c1C | inactive | –
11 | CCc1cc2c(cc3c(=O)n(CC(=O)NCc4cccc(Cl)c4)nc(CC)n32)s1 | inactive | –
12 | CCc1ccc(CNC(=O)C2CCN(c3nn4cc(-c5ccc(F)cc5)nc4s3)CC2)cc1 | inactive | –
13 | COC(=O)c1cc(NC(=O)CCc2c(C)nc3c4c(C)cc(C)nc4nn3c2C)cc(C(=O)OC)c1 | inactive | –
14 | CN1C(=O)c2ccccc2Sc2ccc(NC(=O)Cc3ccc(Cl)cc3)cc21 | inactive | –
15 | COc1cc(OC)c(OC)cc1/C=C/c1nc2cc3ccccc3cc2c(=O)n1-c1ccc(F)c(Cl)c1 | inactive | –
16 | CCOc1ccc(NC(=O)c2ncoc2-c2ccco2)cc1 | 12.6 µM (active) | –
17 | CCOc1ccccc1N(CC)C(=O)c1cc2ccc3cccnc3c2[nH]1 | inactive | –
18 | CCCCn1c(=N)c(S(=O)(=O)c2ccccc2)cc2c(=O)n3cccc(C)c3nc21 | inactive | –
19 | CC(=O)c1cccc(Nc2ccc3cc(S(=O)(=O)N4CCC(C)CC4)ccc3n2)c1 | inactive | –
20 | CCOC(=O)c1ccc(NC(=O)c2nc(SCc3ccc(F)cc3)ncc2Cl)cc1 | inactive | –
21 | Cc1ccc(F)cc1NC(=O)c1cccc(N(C)C)c1 | inactive | –
22 | COc1ccc(OC)c(-c2noc(N3CCN(c4cc(Cl)ccc4C)CC3)n2)c1 | inactive | –
23 | CC(C)S(=O)(=O)c1oc(-c2ccc(F)cc2)nc1S(=O)(=O)c1ccc(F)cc1 | 5.01 µM (active) | –
24 | Cn1c(=O)c(C(=O)O)nn(-c2ccccc2)c1=O | inactive | –

Row | SMILES | Potency | activity change, negative = cytotoxicity
25 | COc1c(Cl)cc(C(=O)N(Cc2ccccc2F)C2CCS(=O)(=O)C2)cc1Cl (configuration not stated) | inactive | –
26 | Cc1nn2c(=O)cc(COC(=O)c3ccccc3NC(=O)COc3ccccc3C)nc2s1 | inactive | –
27 | c1ccc(-c2noc(-c3cccs3)n2)nc1 | 12.6 µM (active) | –
28 | Cc1cc(/C=N/n2cnnc2)c(C)n1-c1cccc(C(=O)O)c1 | inactive | –
29 | COC(=O)c1ccc2c(=O)n(CC3CCCO3)c(=S)[nH]c2c1 (configuration not stated) | inactive | –
30 | Cc1ccnc(NC(=O)c2ccc(NC(=O)c3ccco3)cc2)c1 | inactive | –
31 | CCOC(=O)c1cccc(NS(=O)(=O)c2cc(-c3cnc(C)o3)ccc2OC)c1 | inactive | –
32 | Cc1ccc(Cl)cc1NC(=O)Cc1ccc(-n2c(C)nc3cccnc32)cc1 | inactive | –
33 | CCOCCCNC(=O)c1ccc2nc(CCc3ccccc3)oc2c1 | inactive | –
34 | COc1cccc(N2CC(NC(=O)/C=C\c3ccccc3)CC2=O)c1 (configuration not stated) | inactive | –
35 | O=C(Nc1cccc(NC(=O)c2ccc(Br)cc2)c1)c1ccccc1 | inactive | –
36 | Cc1sc2ncn(CC(=O)N3CCN(c4ccc(F)cc4)CC3)c(=O)c2c1S(=O)(=O)N1CCN(c2ncccn2)CC1 | inactive | –
37 | CCc1ccc(NC(=O)CN2CCSc3ccc(S(=O)(=O)N4CCCC4)cc32)cc1 | inactive | –
38 | Cn1c(=NC(=O)c2cnccn2)sc2ccccc21 | 15.8 µM (active) | –
39 | CN(c1nc2ccccc2n2c(-c3ccco3)nnc12)S(=O)(=O)c1ccccc1 | inactive | –
40 | COc1ccccc1N1CCN(C2C(=O)c3ccccc3N2C(C)=O)CC1 (configuration not stated) | inactive | –
41 | COc1c2c(cc3occ(-c4ccc5c(c4)OCO5)c(=O)c13)OC(C)(C)C=C2 | 10 µM (active) | –
42 | COc1cc(NC(=O)c2noc3c2CSc2ccccc2-3)cc(OC)c1OC | inactive | –
43 | CCOc1cc(C2c3c(-c4ccc(Br)cc4)n[nH]c3C(=O)N2c2ccc(Cl)cc2)ccc1O (configuration not stated) | inactive | –
44 | c1csc(-c2nc(-c3ccncc3)no2)c1 | inactive | –
45 | O=c1oc2cc(O)ccc2cc1-c1ccc(F)cc1 | inactive | –
46 | O=C(Nc1cccnc1)c1ccc2c(c1)OCO2 | inactive | –
47 | Cc1c(NC(=O)C(C)(C)C)cccc1-c1nc2ccccc2s1 | 12.6 µM (active) | –
48 | CCOc1ccccc1NC(=O)CSc1ncc(S(=O)(=O)c2ccc(C(C)(C)C)cc2)c(=O)[nH]1 | inactive | –

Row | SMILES | Potency | activity change, negative = cytotoxicity
49 | Cc1ccccc1NC(=O)c1ccccc1 | inactive | –
50 | CC(C)c1ccc(-c2nn[nH]n2)cc1 | 12.6 µM (active) | –
51 | C/C(=C\C(=O)c1cccnc1)Nc1ccc(C)c(C)c1 | inactive | –
52 | Cc1ccc2nc(COc3cccc(NC(=O)Nc4ccc(C)c(Cl)c4)c3)cc(=O)n2c1 | inactive | –
53 | CCC(=O)N1c2ccccc2CC1C(=O)N1CCN(c2cccc(OC)c2)CC1 (configuration not stated) | inactive | –
54 | COc1ccc(OCC(=O)Nc2cccc(C(=O)OCc3cc(=O)n4nc(C)sc4n3)c2)cc1 | inactive | –
55 | c1ccc(-c2nc(NCc3ccco3)c3ccccc3n2)cc1 | inactive | –
56 | Cn1c(-c2ccco2)nc2cc3ccccc3cc21 | 1.26 µM (active) | –
57 | Cc1nn2c3cc(N4CCOCC4)ccc3nc2c2ccccc12 | 2 µM (active) | –
58 | O=C(Nc1cccc(NC(=O)c2ccco2)c1)c1cnccn1 | inactive | –
59 | O=C(Nc1cccnc1)c1noc2c1CCCCC2 | 12.6 µM (active) | –
60 | CCOc1ccccc1C(=O)NCC(c1ccc(N(C)C)cc1)N1CCCC1 (configuration not stated) | inactive | –
61 | O=C(Nc1nc2c(s1)CCCC2)c1ccccc1F | 7.94 µM (active) | –
62 | CSc1oc(-c2cccs2)nc1S(=O)(=O)c1ccc(Br)cc1 | inactive | –
63 | Cc1cc(Cl)ccc1NC(=O)Cc1ccc(NC(=O)N2CCCCc3ccccc32)cc1 | inactive | –
64 | CCc1ccc(CNC(=O)c2cc3cc4ccc(OC)cc4nc3o2)cc1 | inactive | –
65 | CCOc1ccccc1NC(=O)c1ccc2c(c1)CCN2S(=O)(=O)c1ccc(C)cc1 | inactive | –
66 | O=C(Nc1nnc(S(=O)(=O)N2CCCCCC2)s1)c1cccc(Br)c1 | inactive | –
67 | Cc1ccc(C(=O)Nc2ccc3[nH]c(=O)c(=O)[nH]c3c2)cc1 | inactive | –
68 | O=C(CCc1cn(Cc2ccc(F)cc2)c2ccccc12)NC1CCCCC1 | inactive | –
69 | Cc1cccc(NC(=O)N2CCN(C)c3ncccc32)c1C | inactive | –
70 | CCOc1ccc(N(Cc2ccccc2)C(=O)c2nc(SCC)ncc2Cl)cc1 | inactive | –
71 | COc1ccc(CNC(=O)c2ccc3c(O)c(S(=O)(=O)c4ccccc4)c(=O)[nH]c3c2)cc1 | inactive | –
72 | O=C(CCc1nc(CN2CCN(S(=O)(=O)c3ccc(F)cc3)CC2)no1)N1CCCCC1 | inactive | –

Row | SMILES | Potency | activity change, negative = cytotoxicity
73 | Cc1cc(C)c(NC(=O)CCc2c(C)nc3c(c(C)nn3C(C)(C)C)c2C)c(C)c1 | inactive | –
74 | Cc1ccccc1-n1c(C)cc(/C=C2\NC(=O)NC2=O)c1C | 15.8 µM (active) | –
75 | COc1ccc(S(=O)(=O)NCC(c2ccc(N(C)C)cc2)N2CCc3ccccc32)cc1OC (configuration not stated) | inactive | –
76 | Cc1ccc2nc(N3CCN(c4cccc(Cl)c4)CC3)c3nnnn3c2c1 | inactive | –
77 | Cc1nc2nc(SCC(=O)NC3CCC(C)CC3)nn2c(C)c1Cc1ccccc1Cl (configuration not stated) | inactive | –
78 | CC(C)c1ccc(NC(=O)c2ccc3c(O)c(S(=O)(=O)c4ccccc4)c(=O)[nH]c3c2)cc1 | 12.6 µM (active) | –
79 | Cc1[nH]c2ccccc2c1C(c1ccccc1)c1cccs1 (configuration not stated) | inactive | –
80 | COc1ccc(-c2onc(C)c2C)cc1S(=O)(=O)NCC1CCN(Cc2cccc(F)c2)CC1 | inactive | –
81 | COc1ccc(-n2ncc3c(N4CCCc5ccccc54)ncnc32)cc1 | 10 µM (active) | –
82 | CCc1ccccc1NC(=O)Cc1ccc(NC(=O)N2CCCCc3ccccc32)cc1 | inactive | –
83 | COc1cn(CC(=O)Nc2cccc(C)c2C)c(CN2CCCCC2)cc1=O | inactive | –
84 | NS(=O)(=O)c1ccc(CCNC(=O)CCCCCn2c(=O)[nH]c3ccccc3c2=O)cc1 | inactive | –
85 | CCOc1ccc2oc(=O)cc(CN3CCN(C(=O)c4ccc(F)cc4)CC3)c2c1 | inactive | –
86 | CCCCc1nn2c(=O)cc(COC(=O)c3ccccc3NC(=O)C(C)(C)C)nc2s1 | inactive | –
87 | O=C1CCCc2cc(S(=O)(=O)N3CCCC(C(=O)NCc4ccccc4)C3)ccc2N1 (configuration not stated) | inactive | –
88 | O=C(CCSCc1ccccc1F)N1CCN(c2ccc(Cl)cc2)CC1 | inactive | –
89 | Cc1ccc(-c2cnc(NCc3ccc(C(C)C)cc3)n2C)cc1 | inactive | –
90 | CCn1c(CN2CCC(C)CC2)nc2cc(NC(=O)c3ccccc3[N+](=O)[O-])ccc21 | inactive | –
91 | O=C(CCc1ccccc1)Nc1cccc(-c2nnc(-c3ccco3)o2)c1 | inactive | –
92 | CCC(CC)c1nnc(NS(=O)(=O)Cc2ccccc2)s1 | inactive | –
93 | COC(=O)c1sc(NC(=O)c2ccc(OC)cc2OC)nc1C | 0.398 µM (active) | –
94 | CCOc1ccc(NC(=O)CN(Cc2ccccc2)S(=O)(=O)c2ccc(Cl)cc2)cc1 | inactive | –
95 | CCN1CCN(Cc2c(O)ccc3oc(C)c(C(=O)Nc4ccc(C)cc4C)c23)CC1 | inactive | –
96 | CCC(=O)Oc1cccc(C(=O)Nc2ccc(-c3nnc(-c4ccco4)o3)cc2)c1 | inactive | –

Row | SMILES | Potency | activity change, negative = cytotoxicity
97 | COc1ccc(C2CC(=O)N(Cc3ccccc3C)c3c2c(C)nn3-c2nc(C)cc(C)n2)c(OC)c1 (configuration not stated) | inactive | –
98 | COc1ccc(N2C(=O)CSC23C(=O)N(Cc2cccc(F)c2)c2ccccc23)cc1Cl (configuration not stated) | inactive | –
99 | CC(C)(C)c1csc(NC2=NS(=O)(=O)c3ccccc32)n1 | 12.6 µM (active) | –
100 | COc1ccc(NC(=O)c2sc3nc[nH]c(=O)c3c2C)cc1 | inactive | –
101 | CCCCOc1ccc(NC(=O)c2cc3c(n(-c4ccc(Cl)cc4)c2=O)CCCC3=O)cc1 | inactive | –
102 | CC(=O)Nc1cccc(NC(=O)CSc2cn(CC(=O)N3CCCC3)c3ccccc23)c1 | inactive | –
103 | COc1ccc(Cn2ccnc2SCC(=O)NCc2ccco2)cc1 | inactive | –
104 | CCOc1ccc(CNCCSc2nnnn2C)cc1 | inactive | –
105 | CCN1CCC(N(Cc2ccc(F)cc2)C(=O)Nc2cc(C)ccc2C)CC1 | inactive | –
106 | COc1cc(NC(=O)C2CCN(c3cnccn3)CC2)cc(OC)c1 | inactive | –
107 | c1ccc2[nH]c(NCCN3CCOCC3)nc2c1 | inactive | –
108 | COc1ccc(-c2nc(-c3ccccc3)no2)c(OC)c1 | 5.01 µM (active) | –
109 | COc1ccc(C(=O)Nc2onc3c2CCCC3)cc1 | 10 µM (active) | –
110 | Cn1c(COc2ccccc2C(C)(C)C)nc2ccccc21 | inactive | –
111 | COc1cc(NC(=O)CCn2nc(C)cc2C)cc(OC)c1OC | inactive | –
112 | CC(=O)c1ccc(NC(=O)c2nc(-c3ccc(C)cc3)n3c2CCCCC3)cc1 | inactive | –
113 | CCc1ccc(NC(=O)CN2C(=O)C(c3ccccc3)=NC23CCCCCC3)cc1 | inactive | –
114 | COc1ccccc1CNC(=O)Cn1nc(C)c2nn(-c3ccc(Cl)cc3)c(C)c2c1=O | inactive | –
115 | O=C(O)CSCc1nc2ccccc2s1 | inactive | –
116 | Cc1ccccc1N1CC(c2nc3ccccc3[nH]2)CC1=O (configuration not stated) | inactive | –
117 | Cc1c(NC(=O)Cc2ccccc2)cccc1-c1nc2cccnc2s1 | inactive | –

— PubChem BioAssay AID924 (National Center for Advancing Translational Sciences (NCATS), 2007)
